# Reference: paper PMC4336329 (PLoS ONE, 2015)
# Screen size: about 310,000 compounds; about 14,000 (4.5%) showed an effect of 50% or more. Effects have a minus sign here. The entries come from a sample that favours strong results as a whole.
# Molecular target: human ether-à-go-go-related gene (hERG) potassium channel (human, UniProt Q12809)
# Assay: primary screen, population patch clamp on CHO cells stably expressing hERG; higher = less effect of the substance
# 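Note: peak tail current of the secondary pulse compared with the same well before compound.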
# Sequence of human ether-à-go-go-related gene (hERG) potassium channel (Q12809 whole entry, looked up): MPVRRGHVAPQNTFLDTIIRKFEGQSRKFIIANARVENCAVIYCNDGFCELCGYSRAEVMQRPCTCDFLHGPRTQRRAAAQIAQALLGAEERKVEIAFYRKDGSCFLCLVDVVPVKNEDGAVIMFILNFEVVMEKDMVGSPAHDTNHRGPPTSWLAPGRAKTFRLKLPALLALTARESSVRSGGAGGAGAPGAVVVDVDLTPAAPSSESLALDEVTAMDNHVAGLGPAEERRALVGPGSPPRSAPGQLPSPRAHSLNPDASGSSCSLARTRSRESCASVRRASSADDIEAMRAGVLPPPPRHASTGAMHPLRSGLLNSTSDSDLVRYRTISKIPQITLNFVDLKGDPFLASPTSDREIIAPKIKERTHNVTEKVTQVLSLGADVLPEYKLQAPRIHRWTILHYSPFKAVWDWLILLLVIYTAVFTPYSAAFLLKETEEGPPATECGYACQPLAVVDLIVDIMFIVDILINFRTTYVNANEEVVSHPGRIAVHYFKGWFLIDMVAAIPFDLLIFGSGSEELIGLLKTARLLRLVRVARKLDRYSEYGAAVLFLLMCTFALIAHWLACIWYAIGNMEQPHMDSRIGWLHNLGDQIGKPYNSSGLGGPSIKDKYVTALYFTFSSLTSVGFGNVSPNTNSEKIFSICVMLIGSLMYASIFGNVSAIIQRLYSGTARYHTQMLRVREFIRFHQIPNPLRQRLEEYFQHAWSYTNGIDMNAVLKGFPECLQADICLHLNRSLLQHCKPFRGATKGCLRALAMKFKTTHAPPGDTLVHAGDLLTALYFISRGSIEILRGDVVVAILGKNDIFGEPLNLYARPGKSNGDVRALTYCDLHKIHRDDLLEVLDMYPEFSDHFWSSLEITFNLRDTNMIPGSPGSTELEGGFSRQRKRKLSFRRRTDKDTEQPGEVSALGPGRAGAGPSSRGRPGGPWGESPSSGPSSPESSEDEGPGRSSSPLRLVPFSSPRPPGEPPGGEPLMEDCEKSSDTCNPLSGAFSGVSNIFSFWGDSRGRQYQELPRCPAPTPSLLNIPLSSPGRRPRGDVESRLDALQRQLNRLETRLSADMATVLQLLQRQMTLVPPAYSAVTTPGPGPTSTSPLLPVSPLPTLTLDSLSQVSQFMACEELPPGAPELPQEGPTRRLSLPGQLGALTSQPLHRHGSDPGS
row,SMILES,"hERG current change (%, negative = inhibition) at 10uM"
1,N#CC1(N2CCN(C(=O)c3ccccc3)CC2)CCCCC1,30.1%
2,CCc1ccc(N2CCN(C(=O)c3ccc4c(c3)OCO4)CC2)cc1,-50.3%
3,CCOC(=O)C1CCCN(C(=O)c2cc3ccc(OC)cc3[nH]2)C1 (stereo not drawn),6.4%
4,COC(=O)c1ccc(-n2cncn2)c([N+](=O)[O-])c1,12%
5,COc1ccc(-c2coc3cc(O)ccc3c2=O)cc1,-5.05%
6,CC(C)CNC(=S)N1CCC(NC(=O)C23CC4CC(CC(C4)C2)C3)CC1,-7.73%
7,COc1ccc2[nH]cc(C(=O)CN3CCC(C)CC3)c2c1,-5.75%
8,CN(C)CCNC(=O)/C(=C/c1cccc([N+](=O)[O-])c1)NC(=O)c1ccccc1,-66.9%
9,CCOC(=O)c1c(C)n(C)c2ccc(O)c(CN(C)C)c12.O=C(O)C(=O)O,-6.82%
10,CCCNC(=S)NC1CC2CCCC(C1)N2Cc1ccc(F)cc1 (stereo not drawn),-60.6%
11,CCC(C)(C(=O)NC1CCCCC1)N(CC1CCCO1)C(=O)CNC(=O)c1ccccc1 (stereo not drawn),6.13%
12,Cc1ccc2[nH]c3c(c2c1)CN(C(=O)CN(C)CC1OCCO1)CC3,12.7%
13,CCOc1ccc(C(=O)OCC(=O)NC2CCCC2)cc1OCC,8.34%
14,CCCCC(=O)Nc1ccc(N2CCN(C(=O)c3ccco3)CC2)cc1,-18.1%
15,CN(C(=O)COC(=O)C1CCN(S(=O)(=O)c2cccs2)CC1)c1ccccc1,-14.1%
16,CCOC(=O)c1nc2cc3n(c(C)c-2c1C)C(C)C(CC)=C3C.Cl (stereo not drawn),-66.7%
17,Cc1nnn(C23CC4CC(CC(C4)C2)C3)n1,7.98%
18,C=C(C)[C@@H]1CC=C(CN2CCC(CCOC)(C(=O)OCC)CC2)CC1,-64.7%
19,COC(=O)c1ccc2nc(C)cc(Nc3ccccc3C)c2c1.Cl,-47.5%
20,O=C1CCN(CCCc2ccccc2)CCN1[C@H](CO)Cc1ccccc1,-40.6%
21,Cc1cc(C(=O)Nc2ccc(F)cc2C)n(-c2ccccc2)n1,12.6%
22,Cc1cc(C)nc(N2CCCC(C(=O)NCc3ccc4c(c3)OCO4)C2)n1 (stereo not drawn),20.9%

row,SMILES,"hERG current change (%, negative = inhibition) at 10uM"
1,CN(C)C/C=C(/c1ccc(Br)cc1)c1cccnc1.Cl,-71.5%
2,O=C(COC(=O)c1cccc(C(=O)OCC(=O)NCc2ccc(F)cc2)n1)NCc1ccc(F)cc1,-15.5%
3,O=C(CCCN1C(=O)c2ccccc2C1=O)Nc1cccc(S(=O)(=O)NC2=NCCC2)c1,13.5%
4,COc1ccc(Nc2nc(N)c(C(=O)c3ccc(OC)cc3)s2)cc1,-52.7%
5,Cc1cc(N2CCN(c3nnnn3-c3ccccc3)CC2)n2ncnc2n1,-60.2%
6,COc1ccccc1/C=C/C(=O)NC1CC2CCC1C2 (stereo not drawn),-3.53%
7,O=C(C1CCC1)N1CCN(c2ccc(C(F)(F)F)cc2[N+](=O)[O-])CC1,-64%
8,CC(C)C(NC(=O)c1ccccc1)C(=O)N1CCN(C/C=C/c2ccccc2)CC1 (stereo not drawn),-41.2%
9,CC(C)Cn1c(N)c(C(=O)COC(=O)c2ccc(Cl)cc2)c(=O)n(C)c1=O,-37.4%
10,O=C(c1cc(-c2ccccc2)nc2ccccc12)N1N=C(C(F)F)CC1(O)C(F)F (stereo not drawn),-13.2%
11,N#C/C(=C\N1CCN(Cc2ccc3c(c2)OCO3)CC1)c1nc2ccccc2s1,-52.8%
12,O=C(c1ccccc1)N1CC(COc2ccccc2)OC(c2cccnc2)O1 (stereo not drawn),-5.14%
13,CCOc1ccc(-c2cnc3ccccc3n2)cc1,14.3%
14,CCCNC(=O)c1ccc2c(c1)ncn2-c1cc(C)cc(C)c1,-55.1%
15,COc1ccc(OC)c(/C=C/C(=O)N(C)CC(=O)Nc2ccc(N3CCOCC3)cc2)c1,-8.78%
16,CSc1ccc(C(=O)C2CCCN(C(=O)c3nn(C)c(=O)c4ccccc34)C2)cc1 (stereo not drawn),-64.9%
17,COc1ccc(OC)c(NC(=O)C2CC(=O)N(c3ccccc3)C2)c1 (stereo not drawn),5.86%
18,COc1cc2c(cc1OC)-c1c(OC)c(OC)cc3c1C(C2)N(C)CC3 (stereo not drawn),-5.23%
19,Cc1ccc(N2CC(C(=O)Nc3ccc(S(=O)(=O)Nc4nccc(C)n4)cc3)CC2=O)cc1 (stereo not drawn),3.17%
20,c1ccc(Oc2cccc(OCCCCN3CCCC3)c2)cc1,-78.3%
21,O=C(O)C(=O)O.O=C(c1cccnc1)N1CCN(Cc2ccccc2Br)CC1,4.7%
22,CCOC(=O)C1(C(F)(F)F)N=C(N(C)C)OC(N(C)C)=N1,5.29%

row,SMILES,"hERG current change (%, negative = inhibition) at 10uM"
1,Br.COc1ccc(C2=CSC3=NCCN23)cc1OC,-6.58%
2,CCOc1ccc(C(=O)NC(=S)Nc2ccccc2N2CCC(C)CC2)cc1[N+](=O)[O-],5.75%
3,CC(C)Nc1ccc(Nc2ccccc2)cc1,-0.32%
4,CCCc1cc(=O)[nH]c(SCC(=O)Nc2nonc2N)n1,-5.4%
5,CN(Cc1nccn1C)C(=O)C1CCC(=O)N(CCc2ccc(Cl)cc2)C1 (stereo not drawn),-53.8%
6,Cc1oc(-c2cccc3ccccc23)nc1CN1CCN(c2ncnc3ccccc23)CC1,-11.9%
7,Cc1ccc2c(c1)N(CC(=O)N1CCN(c3nc4ccccc4s3)CC1)C(=O)C(C)O2 (stereo not drawn),-54.5%
8,CCn1cc(CN2CCCC(C(=O)Nc3cccc(-c4cc5ccccc5[nH]4)c3)C2)cn1 (stereo not drawn),-6.49%
9,COC(=O)C1=C(C(=O)OC)C(c2cc(Br)ccc2O)c2sc(=O)[nH]c2S1 (stereo not drawn),-47.6%
10,Cc1onc(C(=O)NCc2cccs2)c1[N+](=O)[O-],9.7%
11,CCC(C)(C)NC(=O)C(c1ccc(OC)cc1)N(C(=O)CCC(=O)Nc1cc(C)on1)c1cccc(OC)c1 (stereo not drawn),1.47%
12,O=C(NCCCN1CCCCC1)C1CCCN(c2ncnc3c2nc2n3CCCCC2)C1 (stereo not drawn),1.8%
13,O=C(NCCCn1ccnc1)/C(=C\c1ccco1)NC(=O)c1ccco1,-35.3%
14,CCN(Cc1ccccc1)CC(O)COC(c1ccc(OC)cc1)c1ccc(OC)cc1 (stereo not drawn),-75.1%
15,CCOc1ccc(NC(=O)CN(C)C(=O)Cc2ccsc2)cc1OCC,-11.2%
16,COc1ccc2[nH]c(C)c(C(=O)CN3CCN(C/C=C/c4ccccc4)CC3)c2c1,-25.8%
17,CCOC(=O)c1c(CN2CCN(Cc3ccccc3)CC2)n(C)c2cc(Br)c(OC)cc12,7.08%
18,COc1cc2c(=O)n(Cc3ccccc3)c(=O)n(CC(=O)NCCc3ccccc3)c2cc1OC,0.36%
19,CC1CC(C)CN(CC(O)COCc2ccccc2)C1.Cl (stereo not drawn),-7.79%
20,Cn1cccc1Cc1nnc(SCC(=O)Nc2ccc(F)cc2F)n1-c1ccc(F)cc1,-40.9%
21,Cc1ccc(NC(=O)CCCNC(=O)c2ccc(Cl)cc2)cc1S(=O)(=O)N1CCOCC1,-17.9%
22,O=C(Cc1ccccc1)Nc1ccc(N2CCOCC2)cc1N1CCOCC1,-0.646%

row,SMILES,"hERG current change (%, negative = inhibition) at 10uM"
1,Cc1cc([N+](=O)[O-])nn1CCCC(=O)N1CCN(c2ccc(F)cc2)CC1,-53.2%
2,Cc1nc2c(-c3ccc(F)cc3)c(C)nn2c(C)c1CCC(=O)Nc1ccccc1F,-10.7%
3,CC1CCN(CC(=O)Nc2ccccc2C#N)CC1,3.06%
4,CC(=O)c1c(C)[nH]c(C(=O)Nc2nc(-c3ccc(-c4ccccc4)cc3)cs2)c1C,19.3%
5,CCC(=O)c1ccc(N2CCN(C(=O)c3ccccc3Br)CC2)c(F)c1,-26.8%
6,Nc1c(C(=O)NCCN2CCOCC2)c2nc3ccccc3nc2n1Cc1ccccc1,1.38%
7,COCCn1nnnc1C(c1ccc(OC)cc1OC)N1CCN(c2ccccc2)CC1 (stereo not drawn),-70.8%
8,CCC(Oc1ccccc1)C(=O)Nc1cc(Cl)ccc1-n1cncn1 (stereo not drawn),-14.1%
9,O=C(c1cc2ccccc2oc1=O)N(c1ccccc1)C1C=CS(=O)(=O)C1 (stereo not drawn),2.29%
10,Fc1ccc(OCCCCCN2CCCC2)cc1,4.62%
11,C/C(=N\NC(=O)c1ccc(F)cc1)c1cccc(NC(=O)c2cccc(F)c2)c1,21.3%
12,COc1ccccc1C1C(C#N)=C(N)Oc2c1c(-c1ccccc1)nn2-c1ccccc1 (stereo not drawn),0.699%
13,CC(=O)c1ccc(OCC(O)CN2CCN(Cc3ccc4c(c3)OCO4)CC2)cc1.Cl (stereo not drawn),-49.8%
14,O=C(CN1C2CCCC1CC(NC(=O)C1CCCCC1)C2)Nc1ccccc1 (stereo not drawn),-27%
15,CC(C)(C)NC(=O)/C(=C\C=C\c1ccccc1)NC(=O)c1ccc([N+](=O)[O-])cc1,-35.1%
16,O=C(c1ccccc1Cl)c1c(O)c2ccccc2oc1=O,-3.19%
17,CC1CCN(CC(O)COCCOc2ccc(Br)cc2)CC1.Cl (stereo not drawn),-64.3%
18,Cc1ccc(S(=O)(=O)N2CCN(C(=O)c3ccc(S(=O)(=O)N4CCCC4)cc3)CC2)cc1,-6.64%
19,COc1cccc(N2CCN(C(=O)c3ccc(CS(=O)Cc4ccc(C)cc4)o3)CC2)c1 (stereo not drawn),-11.4%
20,COc1ccc(C[C@H]2CN3C(=NC[C@H]3Cc3ccccc3)N2CCNC(=O)CCC2CCCCC2)cc1,-71.9%
21,CCOC(=O)C1CCN(C(=O)c2cc3c(OC)c(OC)c(OC)cc3[nH]2)CC1,15.5%
